Measured values as given in PubChem BioAssay AID662 (National Center for Advancing Translational Sciences (NCATS), 2007).
Among all 71,000 compounds or so, about 1,800 (2.5%) were called active. Roughly 26% stayed inconclusive and do not appear here. Calls follow the shape of the dose curve; as a rule, active = well fitted activation curve with a large enough effect in the signal ratio, with a control signal flat (not every such curve was filed as active); inconclusive = small, poorly fitted or top-dose-only effect, or effect the other way, or a change in a side signal; inactive = flat fitted curve, though single readings scatter; the % refers to the signal ratio. The list comes from a sample in which actives are over-represented; it also holds similar structures and randomly drawn compounds. Where a call stands in place of a potency, no number is given.

assay: Cell signaling CRE-BLA (Fsk stim); details: CHO CRE-bla reporter (cAMP response element driving beta-lactamase), forskolin EC10, beta-lactamase ratio; series mostly up to 38.2 µM
How it was run: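 The 460nm/530nm emission ratio after CCF4 loading defined %Activity, from which AC50 values were obtained. CRE-bla CHO cells received compound dilution series together with an EC10 level of NKH 477 for 3 hours at 37 degrees Celsius.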
Potency is read from the fitted curve at half-maximal effect.

SMILES | Potency | activity change, negative = inhibition
Cc1ccc(Br)cc1 | inactive | –
Cc1nn2c3ccccc3nc2n(C)c1=O | inactive | –
CNC(=O)C1(C)C=CC2(CCCCC2)N1C(C)=O (stereo unspecified) | inactive | –
Cc1cnc(CNc2ncncc2-c2ccccc2Cl)cn1 | inactive | –
O=C(Nc1ccccc1)N[C@H]1C[C@H](C(=O)O)Nc2cc(Cl)cc(Cl)c21 | inactive | –
Cc1cc(NC(=O)Cn2nc(C(F)(F)F)c3c2CCCC3)no1 | inactive | –
COC(=O)c1ccc(C(NC(=O)OCc2ccccc2)/C(C)=C/[C@@H](C)C(=O)NCc2cc(C)on2)cc1 (stereo partly specified) | inactive | –
NC(=O)c1ccccc1NC(=O)c1ccccc1F | inactive | –
O=C(CN1CCOCC1)Nc1c(-c2ccccc2)c2cc(Br)ccc2[nH]c1=O | inactive | –
COC(=O)c1ccc(CSc2nc3ccccc3c(=O)n2-c2cccc(OC)c2)o1 | 5.01 µM (active) | –
CCCOC(=O)Nc1ccccc1C(N)=O | inactive | –
CC(C)CCNc1nc(N2CCCC2)c2c(c1C#N)CCN(C)C2 | inactive | –
COc1c(C)cccc1C(=O)Nc1cc(Cl)ccc1N1CCOCC1 | inactive | –
COc1cccc(C(=O)Nc2c3c(nn2-c2cccc(C)c2C)CS(=O)(=O)C3)c1OC | 7.94 µM (active) | –
O=c1c2[nH]c3ccc(Cl)cc3c2ncn1Cc1ccccn1 | 3.98 µM (active) | –
C=CC(=C)CCC=C(C)C | inactive | –
O=C(O)CCC(=O)NCc1ccc2[nH]c3c(c2c1)CCCC3 | inactive | –
CCOc1ccccc1N(CC(=O)Nc1ccccc1C(=O)OC)S(C)(=O)=O | – | 12.2% [at 7.6 µM] (inactive)
COC(=O)[C@@]1(Cc2ccc(F)cc2)[C@H]2c3cc(C(=O)N4CCCC4)n(C[C@H](O)CO)c3C[C@H]2CN1C(=O)c1ccccc1 | inactive | –
CCCc1cc(=O)[nH]c(SCC(=O)OCc2ccccc2)n1 | inactive | –
O=C(NCc1ccco1)c1nc(-c2ccccc2)n(-c2ccccc2)n1 | inactive | –
O=C(NCc1ccccc1)[C@H]1C[C@@H]1[C@H](NP(=O)(c1ccccc1)c1ccccc1)c1ccccc1 | inactive | –

SMILES | Potency | activity change, negative = inhibition
COc1ccc(N2CCN(C(=O)CSc3nc4cc(OC)c(OC)cc4cc3C#N)CC2)cc1 | 10 µM (active) | –
O=C(CC1(O)C(=O)N(CN2CCOCC2)c2ccccc21)c1ccccc1 (stereo unspecified) | inactive | –
Cc1c(NC(=O)Nc2ccccc2Cl)sc(=S)n1C | inactive | –
COc1cccc(-n2c(Cc3cc(=O)[nH]c(=O)[nH]3)nnc2SCC(=O)Nc2ccccc2)c1 | inactive | –
Cc1cccc(Br)c1 | inactive | –
Cc1ccc(CCn2c3c(c4ccccc42)CN(C)CC3)cn1 | inactive | –
CCOC(=O)Nc1ccccc1N1C(=O)c2ccccc2C1=O | inactive | –
Cn1c(=O)n(C)c2cc(CNc3ccc(N4CCOCC4)c(C(=O)O)c3)ccc21 | inactive | –
O=S(=O)(NCC1CCCO1)c1ccc2ccccc2c1 (stereo unspecified) | inactive | –
CCn1cc(C(=O)N2CCN(Cc3ccc4c(c3)OCO4)CC2)c2cc(OC)c(OC)cc2c1=O | 7.94 µM (active) | –
CCOc1ccc2nc(N3CCCN(C(=O)Nc4ccccc4C)CC3)c(C#N)cc2c1 | inactive | –
COc1ccc(N)c(OC)c1 | inactive | –
CCCCC(CC)CN (stereo unspecified) | inactive | –
COC(=O)C1=C(C)NC2=C(C(=O)c3ccccc32)C1c1ccc(-c2ccc(C(=O)O)cc2)o1 (stereo unspecified) | 0.398 µM (active) | –
O=C(CCC(=O)OCC(F)(F)C(F)F)NCc1ccccc1 | inactive | –
CCCOc1ccccc1C1CC(=O)Nc2cc3c(cc21)OCO3 (stereo unspecified) | 10 µM (active) | –
c1cnn(-c2cc(N3CCOCC3)ncn2)c1 | inactive | –
CCCC(C(=O)N1CCOCC1)N1C(=O)C2C3C=CC(C3)C2C1=O (stereo unspecified) | inactive | –
CCc1ccc(N(CC)c2ncnc3nc[nH]c23)cc1 | inactive | –
COc1ccccc1-c1nnc(SCC(=O)Nc2cc(C)on2)o1 | inactive | –
COc1ccccc1-n1c(CNC(=O)c2ccccc2)nnc1SCC(=O)Nc1nnc(C)s1 | inactive | –
COc1ccc(-n2c(SC)nc(O)cc2=O)cc1 | – | -26.5% [at 7.6 µM] (inactive)

SMILES | Potency | activity change, negative = inhibition
CC(=O)N1CCN(c2cccc(C)c2C)CC1 | – | 1.32% [at 7.6 µM] (inactive)
CCc1c(O)nc(SCC(=O)N2CCCCC2)n(-c2ccccc2C)c1=O | inactive | –
COC(=O)[C@@]1(Cc2ccc(F)cc2)[C@H]2c3cc(C(=O)N4CCCC4)n(Cc4ccc(OC(F)(F)F)cc4)c3C[C@H]2CN1C(=O)c1ccccc1 | inactive | –
COC(=O)c1c(NC(=O)CSc2nncs2)sc2c1CCCCC2 | 6.31 µM (active) | –
COc1cc2c(cc1OC)C(c1ccc(C)o1)CC(=O)N2 (stereo unspecified) | inactive | –
CCOc1ccccc1Nc1nnc(SCC(=O)Nc2cc(C)on2)s1 | inactive | –
Cc1nn(-c2ccccc2)c2sc(C(=O)N(Cc3ccco3)C(C)C(=O)NC(C)(C)C)cc12 (stereo unspecified) | 1.58 µM (active) | –
O=C(CCCOc1ccccc1)Nc1cccc(C(=O)O)c1 | inactive | –
CCn1c(SCC(=O)Nc2nccs2)nnc1-c1ccncc1 | inactive | –
CCN(CC)CCCCn1c(-c2ccccc2)nc2c(N3CCOCC3)nc(C)nc21 | inactive | –
Cc1cc(/C=N/n2cnnc2)c(C)n1-c1ccc2ncccc2c1 | 0.0631 µM (active) | –
Cc1nc(SCC(=O)Nc2cc(C)on2)c2c(C)c(C)sc2n1 | 0.316 µM (active) | –
Cc1cc(C)c2nc(N3CCCC3)c(C#N)cc2c1 | 10 µM (active) | –
CCN(CC)S(=O)(=O)N1CCC(C(=O)NC(C)CCc2ccccc2)CC1 (stereo unspecified) | inactive | –
COc1cccc(Nc2ncc3ncc(=O)n(C4CC4)c3n2)c1 | inactive | –
Fc1ccc(Br)cc1/C=N/n1cnnc1 | inactive | –
COc1cc(Cl)c(C)cc1NC(=O)CSc1nnc(-c2cccnc2)n1Cc1ccco1 | inactive | –
CCSc1nc(C)nc2c1oc1ccccc12 | 12.6 µM (active) | –
CCn1c(SCC(=O)Nc2cc(C)ccc2C)nnc1-c1cnccn1 | 3.16 µM (active) | –
CCOC(=O)NC(C(F)(F)F)(C(F)(F)F)P(=O)(c1ccccc1)c1ccccc1 | inactive | –
COc1ccc(OC)c(NC(=O)Cn2c(=O)oc3ccccc32)c1 | inactive | –
CCOc1cccc(-c2nnc3sc(COc4ccc(OC)cc4)nn23)c1 | inactive | –

SMILES | Potency | activity change, negative = inhibition
CCCC(NS(=O)(=O)c1ccc(OC)cc1)C(=O)O (stereo unspecified) | inactive | –
O=C(CC1CCCCC1)Nc1c2c(nn1-c1ccc(F)cc1)CS(=O)(=O)C2 | inactive | –
CCNc1ncc2ncc(=O)n(CCc3ccccc3)c2n1 | inactive | –
Cc1cc(N(C)C)cc(C)[n+]1[O-] | inactive | –
CCCCCCOC(=O)NCC(O)c1ccccc1 (stereo unspecified) | inactive | –
Nc1nnc(C2CCCC2)s1 | inactive | –
CS(=O)(=O)N(CC(=O)N1CCN(Cc2ccc3c(c2)OCO3)CC1)c1ccc2c(c1)OCO2 | inactive | –
COc1cccc(-c2nn(C)c3sc(C(=O)N4CCN(c5ccccc5)CC4)cc23)c1 | 2.51 µM (active) | –
COc1ccc(CNc2ncncc2-c2ccccc2C)c(OC)c1 | inactive | –
Cc1cccc(C(=O)O)c1[N+](=O)[O-] | inactive | –
COc1ccc(Oc2ncc3nc(C)c(=O)n(-c4ccccc4)c3n2)cc1 | inactive | –
c1ccc(-c2oc3ncnc(N4CCOCC4)c3c2-c2ccccc2)cc1 | inactive | –
COC(=O)C1=C(C)NC(=O)NC1/C=C/c1ccccc1 (stereo unspecified) | inactive | –
COc1ccc(CNc2ncnc3ccc(-c4cccnc4)cc23)c(OC)c1 | 1 µM (active) | –
Cc1occc1C(=O)N1CCCc2ccccc21 | inactive | –
O=C(CN1C(=O)C2C3C=CC(C3)C2C1=O)NCC1COc2ccccc2O1 (stereo unspecified) | inactive | –
CCn1cc(C(=O)NCc2ccc3c(c2)OCO3)c2cc(OC)c(OC)cc2c1=O | 2 µM (active) | –
Oc1c(C(c2cccs2)N2CCN(c3ccc(F)cc3)CC2)sc2ncnn12 (stereo unspecified) | inactive | –
CC/C=C/C/C=C/C/C=C/CCCCCCCC(=O)OCC | inactive | –
CCOC(=O)c1sc(=S)n(-c2cccc(OC)c2)c1N | inactive | –
CCOc1ccc2nc(SC(CC)C(=O)Nc3cc(C)on3)sc2c1 (stereo unspecified) | inactive | –
O=c1c(CCc2ccccc2)nc2cnc(N3CCNCC3)nc2n1Cc1cccs1 | 12.6 µM (active) | –

SMILES | Potency | activity change, negative = inhibition
COc1ccc(C(=O)n2nc(-c3ccc(Cl)cc3)nc2N)cc1OC | 2 µM (active) | –
O=C1C(c2[nH]c3ccccc3c2O)=Nc2ccccc21 | inactive | –
Cn1c(CNC(=O)C(C)(C)C)nc2ccccc21 | inactive | –
CC(C)C[C@@H](CC(=O)N[C@@H](CCC(=O)O)CC(=O)O)NC(=O)[C@@H]1CCCC[C@H]1NC(=O)C[C@@H](NC(=O)C[C@H](Cc1c[nH]c2ccccc12)NC(=O)[C@@H]1CCCC[C@H]1N)C(C)C | inactive | –
Cc1cc(NC(=O)CCC2COc3ccccc3O2)no1 (stereo unspecified) | inactive | –
CCOc1cccc(-n2nnnc2-c2ccc(OC)cc2)c1 | 12.6 µM (active) | –
COC(=O)c1ccc(Oc2nc(Nc3ccc(F)cc3)nc(N3CCCC3)n2)cc1 | 3.16 µM (active) | –
c1ccc2c(Nc3ccncc3)nc(-c3ccc4c(c3)OCO4)nc2c1 | 12.6 µM (active) | –
CSc1nnc(CNC(=O)c2ccccc2)n1-c1ccc(F)cc1 | inactive | –
CCC1(C)N(O)C(C)(C)C(c2ccc(OC)cc2)=[N+]1[O-] (stereo unspecified) | inactive | –
CC(=O)NC(C)(C)C1CC=C(C)/C(=N\O)C1 (stereo unspecified) | inactive | –
Cc1cnc(CNc2nc(-c3cccnc3)nc3ccccc23)cn1 | 12.6 µM (active) | –
CC1CCc2sc3nc(N4CCN(CCO)CC4)n4ncnc4c3c2C1 (stereo unspecified) | 5.01 µM (active) | –
COC(=O)c1ccc(OC(=O)c2nn(C)cc2Cl)c(OC)c1 | inactive | –
Cn1c(NC(=O)c2ccc3c(c2)OCO3)cc(=O)n(C)c1=O | inactive | –
Cn1cc(S(=O)(=O)N2CCC(Cc3ccccc3)CC2)c(=O)n(C)c1=O | inactive | –
CCOC(=O)C(CCOc1cccc(CC)c1)C(=O)OCC | inactive | –
CCn1c(COc2ccc(OC)cc2)nnc1SCC(=O)Nc1cc(OC)ccc1OC | inactive | –
